Screening results from PubChem BioAssay.
Shown are actives, neighbours in structure and some others; about 2% of the full set was active somewhere.
ABHD5 PLIN5 PPI: blocks binding of human ABHD5 to perilipin-5 | actives 0.78% (n = 360,000) | AID 602281 | inhibition, % at 4 µM | Split G. princeps luciferase complementation, luminescence, 4 h;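 active = inhibition above the mean inhibition across every tested compound plus 3 SD, cut at about 22% in these data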;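 also: 0% = DMSO only wells and the 100% control is not disclosed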
Target sequence (Q00G26 whole entry, looked up): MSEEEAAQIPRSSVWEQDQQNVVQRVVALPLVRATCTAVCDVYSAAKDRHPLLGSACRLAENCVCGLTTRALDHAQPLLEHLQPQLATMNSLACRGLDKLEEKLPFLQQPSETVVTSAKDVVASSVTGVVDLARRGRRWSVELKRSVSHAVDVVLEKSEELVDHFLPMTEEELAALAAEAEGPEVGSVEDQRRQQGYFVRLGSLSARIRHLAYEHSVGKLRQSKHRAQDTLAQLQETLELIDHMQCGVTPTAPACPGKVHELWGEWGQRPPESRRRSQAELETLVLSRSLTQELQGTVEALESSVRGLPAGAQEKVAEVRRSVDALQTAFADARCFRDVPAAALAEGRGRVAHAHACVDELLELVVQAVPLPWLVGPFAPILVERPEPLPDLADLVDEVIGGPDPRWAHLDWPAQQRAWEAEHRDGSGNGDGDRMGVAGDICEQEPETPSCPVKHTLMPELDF
Target sequence (Q8WTS1 whole entry, looked up): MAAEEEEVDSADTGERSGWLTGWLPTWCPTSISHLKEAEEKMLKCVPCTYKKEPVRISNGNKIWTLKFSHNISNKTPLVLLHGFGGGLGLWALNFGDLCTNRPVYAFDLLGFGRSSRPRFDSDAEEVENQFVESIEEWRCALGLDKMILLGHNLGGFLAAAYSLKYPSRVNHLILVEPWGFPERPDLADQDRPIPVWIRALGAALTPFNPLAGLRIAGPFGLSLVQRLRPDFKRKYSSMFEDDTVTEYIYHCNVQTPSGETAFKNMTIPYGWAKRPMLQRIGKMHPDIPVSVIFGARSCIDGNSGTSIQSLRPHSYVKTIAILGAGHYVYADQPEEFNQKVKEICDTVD
TLR9-MyD88 block: TLR9-MyD88 interaction inhibition. Q9NR96+Q99836. CHO BLA complementation TLR9-MyD88, CCF4 FRET ratio. inhibition, % at 4.98 µM. actives 0.21% (n = 340,000);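 active = inhibition above the mean over all tested compounds plus 3 SD, cut at about 21% in these data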;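 also: 0% = DMSO only wells and 100% = clavulanate BLA inhibitor control wells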
Beta2AR agonist: agonists of human beta-2 adrenergic receptor inducing internalization; actives 0.43% (n = 340,000); response, % (test concentration not listed); Am2.2-beta2AR cells, FAP receptor internalization, flow cytometry; AID 504454; P07550;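 active = response above a set limit, near 3 SD of response in nonfluorescent compounds, cut at about 42% in these data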
NOD2 RIPK2 PPI: inhibitors of human NOD2-RIPK2 interaction. O43353. CHO BLA complementation NOD2-RIPK2, CCF4 ratio. inhibition, % at 4.98 µM. actives 0.38% (n = 360,000). AID 624267; in the data active = inhibition above about 21%;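 also: 0% = vehicle only and 100% = reference blocker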
Exocytosis inh: blocks lytic granule exocytosis. TALL-104 LAMP-1 surface exposure, flow cytometry; cells stimulated with thapsigargin and PMA. AID 651702. actives 0.66% (n = 360,000). inhibition, % at 10 µM;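 active = inhibition above about 55%, limit read from the data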
TLR4-MyD88 BLA: TLR4-MyD88 interaction inhibition in cells; HeLa CL3-4 TLR4/MyD88 BLA complementation, FRET ratio; inhibition, % at 8.4 µM; O00206+Q99836; actives 0.18% (n = 200,000); in the data active = inhibition above about 25%;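 also: 0% = vehicle and 100% = reference inhibitor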
Exocytosis CP01: blocks lytic granule exocytosis; shares compounds with Exocytosis inh; TALL-104 cells, LAMP-1 externalization, flow cytometry; stimulated with PMA plus thapsigargin; inhibition, % at 10 µM; actives 11% (n = 1,500); in the data active = inhibition above about 60%;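 also: 0% = stimulated vehicle wells and 100% = unstimulated wells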
An asterisk follows results filed as active; / = no result given.

SMILES | ABHD5 PLIN5 PPI | TLR9-MyD88 block | Beta2AR agonist | NOD2 RIPK2 PPI | Exocytosis inh | TLR4-MyD88 BLA | Exocytosis CP01
COCCn1c(SC(C)C(=O)NCC2CCCO2)nc2sc3c(c2c1=O)CCC3 (configuration not stated) | 4 | 3 | -1 | -10 | 59* | / | -13
CCOC(=O)c1c(NC(=O)C2C3C=CC(C3)C2C(=O)O)sc2c1CC(C)(C)OC2 (configuration not stated) | -2 | 7 | 5 | -2 | 0 | -16 | /
Cc1onc(-c2ccccc2)c1C(=O)Nc1sc2c(c1C(N)=O)CCC2 | -5 | -4 | -11 | -13 | -2 | 1 | /
COC(=O)[C@]12CCCCC=C1N(Cc1ccc3c(c1)OCO3)C(=O)[C@H](CC(=O)NCc1ccc(OC)c(OC)c1)C2 | -4 | / | / | -1 | 7 | / | /
CCCCN(CCCC)c1nc(-c2ccncc2)nc2ccccc12 | 6 | -5 | 21 | -7 | 93* | / | 68*
CCCCCNC(=O)C(C#N)c1nc2ccccc2nc1N1CCCC1 (configuration not stated) | -9 | 2 | 15 | -6 | 6 | -12 | /
O=C(O)c1ccc(/C=C2\SC(=S)N(Nc3ccccc3)C2=O)cc1 | -2 | -7 | 16 | -11 | 1 | / | /
Cc1[nH]c2ccccc2c1/C=C/c1nc2ccccc2c(=O)[nH]1 | 6 | -2 | 3 | 5 | 58* | / | 36
CCN(CC)CCN(C(=O)c1cc2ccccc2cc1OC)c1nc2ccc(OC)cc2s1 | 14 | 3 | 4 | 5 | 65* | / | -4
COc1ccc(CC(=O)NCC2CCCN(Cc3ccc(OC(F)(F)F)cc3)C2)cc1 (configuration not stated) | -1 | -3 | 0 | -3 | 66* | / | -12
COc1ccc(CCNC(=O)C23CN(Cc4ccccc4)CC2C(c2ccc([N+](=O)[O-])cc2)=NO3)cc1 (configuration not stated) | 0 | -5 | -6 | 1 | 60* | -6 | -12
Cc1ccc(CNC(=O)c2ccc(N(C)S(=O)(=O)c3ccccc3)cc2)cc1 | 17 | -4 | 7 | 4 | 67* | / | -4
CCOc1ccc(CN(C)CC(O)COC(c2ccc(OC)cc2)c2ccc(OC)cc2)cc1 (configuration not stated) | 7 | -4 | 13 | -14 | 69* | / | 4
Cc1cc(N2CCN(c3ccccc3)CC2)nc2ccccc12 | -7 | 2 | -8 | -3 | 89* | / | -4
CCc1ccc(S(=O)(=O)Nc2cc(SCC(=O)O)c(O)c3ccccc23)cc1 | 3 | -3 | 13 | -24 | 67* | 4 | -3
CCOC(=O)c1c(NC(=O)c2ccccc2N(C)S(=O)(=O)c2ccccc2)sc2c1CCCC2 | -3 | 5 | -3 | 1 | 0 | -3 | /
Cc1cccc2c1-c1sc(C(=O)NCCCN3CCC(C)CC3)cc1CO2 | 12 | 7 | 24 | 0 | 79* | / | 9
CC(=O)c1c(CSc2ccccc2)oc2ccc(O)c(CN(C)C)c12 | 12 | -1 | -4 | -12 | 66* | / | -13
Cc1ccc([C@H]2C[C@@H](O)[C@H](n3cc(C4CC4)nn3)CN2C(=O)C2CCCCC2)cc1 | -1 | -5 | / | 5 | -2 | / | /
COc1ccc(CC(=O)Nc2cccc(-c3nnc(-c4cccc(C)c4)o3)c2)cc1OC | 0 | -3 | 17 | -6 | 22 | -2 | /
COc1ccc(C(CCNCc2ccc(OC(C)C)cc2)C(C)C)cc1 (configuration not stated) | -1 | / | 19 | 3 | 78* | / | 7
CC(C)NC(=O)C1(C)CCN1C(=O)c1ccccc1 (configuration not stated) | 1 | / | / | -10 | 0 | / | /
CCc1ccccc1NC(=O)CN(C)C(=O)c1cccc(S(=O)(=O)N2CCCCCC2)c1 | -3 | -3 | -7 | 5 | 3 | / | /
Cc1ccc(C2C(C#N)=C(N)Oc3cc(N)ccc32)cc1 (configuration not stated) | 2 | 2 | 9 | -1 | -21 | / | /
CCCN(C(=O)COc1ccc(Cl)cc1Cl)c1c(N)n(Cc2ccccc2)c(=O)[nH]c1=O | 1 | -11 | -16 | -5 | 83* | -12 | -3
SMILES | ABHD5 PLIN5 PPI | TLR9-MyD88 block | Beta2AR agonist | NOD2 RIPK2 PPI | Exocytosis inh | TLR4-MyD88 BLA | Exocytosis CP01
COc1ccc(C(=O)NCC(c2ccco2)N2CCOCC2)cc1 (configuration not stated) | 2 | 4 | / | -9 | 4 | / | /
COc1ccc(OC)c(-c2csc(NC(=O)Cc3ccccc3)n2)c1 | 0 | -2 | 0 | -3 | 59* | / | -13
CCOC(=O)c1ccc(-n2c(C)ccc2C)cc1 | -7 | -20 | 13 | -8 | 5 | -17 | /
CCCCCC(=O)N1C[C@@H](n2cc(COC(=O)c3ccccc3)nn2)[C@H](O)C[C@@H]1c1ccc(C)cc1 | -2 | -1 | / | 1 | 7 | / | /
Cc1ccccc1Oc1ccc2c(c1)[C@@H]1C[C@H](N(C)C(=O)c3ccco3)[C@H]([C@H](C)O)C(=O)N1CC2 | 2 | 1 | / | 2 | 1 | / | /
COc1ccc(C(=O)CCN2CCN(c3ccc(OC)cc3)CC2)cc1 | -6 | -5 | 6 | 6 | 101* | / | -4
Cc1noc(C)c1COC(=O)c1cc(F)c(F)cc1Cl | 2 | -3 | -8 | 5 | 2 | 2 | /
COc1cc(/C=C/C(=O)O)cc(S(=O)(=O)NCc2ccco2)c1OC | 5 | -15 | -2 | -1 | -3 | -2 | /
O=C(COc1ccccc1)Nc1cc(C(F)(F)F)ccc1N1CCCC1 | -2 | -1 | 4 | -4 | 74* | -7 | -13
COC(=O)CNC(c1ccccc1)c1cc(Br)ccc1NC(=O)CCN1CCOCC1 (configuration not stated) | 18 | 0 | 4 | -8 | 78* | 5 | -5
Cc1ccc(C(C)C)c(OCCNCc2ccccc2)c1 | -7 | -4 | 11 | 7 | 83* | / | -12
O=C(Nc1cccc(C(=O)O)c1)Nc1ccc2c(c1)OCO2 | 1 | 1 | 2 | -8 | -1 | / | /
CCC/C=C/c1ccc(CN2C(C(C)C)C(=O)N(Cc3cn(CC4CCCCC4)nn3)CCS2(=O)=O)cc1 (configuration not stated) | -3 | -9 | / | -7 | 2 | / | /
O=C(c1cccs1)N1CCCC(c2nc3c(nnn3Cc3c(Cl)cccc3Cl)c(=O)[nH]2)C1 (configuration not stated) | 8 | 5 | 3 | 1 | 77* | / | -9
Cc1ccc(CN(C)C(=O)c2c(C)nn(-c3ccccc3)c2C)cc1 | 3 | 7 | -8 | -6 | 67* | / | -10
CCCCCCCCC(c1nc2ccccc2[nH]1)N1CCN=C(c2ccccc2)C1=O (configuration not stated) | -11 | / | / | -10 | 3 | / | /
CCN1CCN(c2ccc(NC(=O)CCc3c(C)nc4c(-c5ccc(F)cc5)c(C)nn4c3C)cc2)CC1 | 17 | -8 | 11 | 5 | 57* | -11 | -10
O=C(CCS(=O)(=O)c1ccccc1)N(CCCN1CCOCC1)c1nc2ccccc2s1 | -3 | 3 | 6 | 2 | 58* | / | -9
